In PubChem BioAssay (NCI):
About 83,000 compounds went through this panel and 20% of them were active in at least one assay; those are over-represented in the sample as a whole.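 Values shown are percent growth following 48 h exposure of cells in 96-well plates to a single concentration of compound; below 10 was considered active.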 Values without a mark were called inactive. Activity calls are given as the source filed them.

Columns and labels:
Test in all cases: NCI-60 one-dose screen, 48 h (100 = growth as untreated, 0 = no growth, -100 = all killed)
Conditions in all cases: 10 µM unless noted
[1] = system: K-562 leukemia
[2] = system: MALME-3M melanoma
[3] = system: MDA-MB-231 breast
[4] = system: SF-268 CNS
[5] = system: SF-295 CNS
[6] = system: SF-539 CNS
[7] = system: UACC-257 melanoma
[8] = system: M14 melanoma
[9] = system: DU-145 prostate
[10] = system: RXF 393 renal

Structure (SMILES)	growth [1]	growth [2]	growth [3]	growth [4]	growth [5]	growth [6]	growth [7]	growth [8]	growth [9]	growth [10]
CCOC(=O)c1sc(NC(=O)COc2cccc(/C=C3\CCc4cc(OC)ccc4C3=O)c2)nc1C	5.6% (active)	77.1%	89.2%	69.4%	90.3%	26.4%	84.2%	89%		
Oc1ccccc1/C=N/N1CCCCCC1			96.1%	99.9%		113%	129%	118%	108%	101%
CCCCN1c2nc3ccccc3cc2Sc2cc3ccccc3nc21	99.4%	117%	76.4%	91.7%	768%	100%	104%			
COc1ccc(OC)c2c1CCC1(C2)NC(=O)NC1=O (centres undefined)	105%	96.5%	98.8%	133%	113%	95.1%		105%		108%
CC(=O)Nc1ccc(C(=O)COc2cccc(/C=C3\CCc4ccccc4C3=O)c2)cc1	36.8%	19.6%	90%	90.1%	486%	96.7%	89.8%	104%		
C=C(CN1CCc2c([nH]c3ccccc23)C1)c1ccc(C(=O)Nc2ccon2)cc1	44.2%	129%	78.6%	97.1%	114%	90%	97.3%			
Cc1cc(Cl)ccc1Nc1nc(C(F)(F)F)ccc1C(=O)N/N=C/c1ccc(Cl)cc1	5.71% (active)	-0.888% (active)	-22.5% (active)	10.4%	-41.8% (active)	0.0279% (active)	16.6%	0.962% (active)		
COc1cc(/C=N/NC(=O)c2ccc(C(F)(F)F)nc2Nc2ccc(Cl)cc2C)ccc1O	15.2%	15.1%	53.1%	34.9%	7.59% (active)	30.4%	57.2%	50.9%		
COc1cc2c(cc1OC)C(=O)/C(=C/c1cccc(OCC(=O)c3ccccc3)c1)C2	43.8%	145%	97.9%	94.9%	104%	78.2%	95.4%	96.3%		
